# Results published in PubChem BioAssay (NCI).
# Where “and” joins values, the source holds several entries; their conditions need not be identical. Equal values may be shown once. About 83,000 compounds went through this panel and 20% of them were active in at least one assay; those are over-represented in the sample as a whole.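 48-hour exposure, single concentration, 96-well plates; percent growth endpoint where 0 means no net growth. Active: below 10.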 Calls of active or inactive are those of the source.
# Tests used:
# Test in all cases: NCI-60 one-dose screen, 48 h (100 = growth as untreated, 0 = no growth, -100 = all killed)
# Conditions in all cases: 10 µM unless noted
# UACC-62 melanoma = tested on: UACC-62 melanoma
# TK-10 renal = tested on: TK-10 renal
# MCF7 breast = tested on: MCF7 breast
# HL-60(TB) leukemia = tested on: HL-60(TB) leukemia
compound,measurement,setting,value
CN(N)/N=N/c1nc[nH]c1C(N)=O,growth,UACC-62 melanoma,-13.9% [100 µM] (active) and 0.502% [100 µM] (active)
same,growth,TK-10 renal,5.8% [100 µM] (active) and 2.21% [100 µM] (active)
same,growth,MCF7 breast,19% [100 µM] (inactive) and 4.05% [100 µM] (active)
COC(=O)[C@H](Cc1cn(C)cn1)NC(=O)[C@H](CC(C)C)NC(=O)Nc1cc(C(F)(F)F)cc(C(F)(F)F)c1,growth,HL-60(TB) leukemia,-72.6% [100 µM] (active)
CC([C@H]1CCC2C3CCC4C[C@@H](N)CC[C@]4(C)C3CC[C@@]21C)N(C)C (some centres undefined),growth,HL-60(TB) leukemia,30.6% (inactive)
Nc1nc(N)c2c(ccc3c2ccn3Cc2cccc([N+](=O)[O-])c2)n1,growth,HL-60(TB) leukemia,8.38% (active)
O=[N+]([O-])c1ccc(Oc2cccc(C(F)(F)F)c2)c([N+](=O)[O-])c1,growth,HL-60(TB) leukemia,14.3% (inactive)
C#CCn1cc(C=C2C(=O)NC(=O)NC2=O)c2cc(Cl)ccc21,growth,HL-60(TB) leukemia,59.9% (inactive)
O=C(Cn1nc(-c2cccc3ccccc23)ccc1=O)NCc1cccc(Cl)c1,growth,HL-60(TB) leukemia,22.3% [50 µM] (inactive)
COc1cc(C2C(C#N)=C(N)Oc3cc4c(cc32)OCO4)cc2c1OCO2 (centres undefined),growth,HL-60(TB) leukemia,-43% (active)
CN1C(=O)C(C2=NN(C=O)C(c3ccc(F)cc3)C2)C(=O)N(C)C1=O (centres undefined),growth,HL-60(TB) leukemia,105% (inactive)
CCOC(=O)c1[nH]c2c(c1C)-c1[nH]c(=O)c(S(=O)(=O)c3ccccc3)cc1SC2,growth,HL-60(TB) leukemia,54.7% [100 µM] (inactive)
COc1ccc(CN2CCCC(C(=O)c3ccc(C(F)(F)F)cc3)C2)c(O)c1 (centres undefined),growth,HL-60(TB) leukemia,17% (inactive)
CCN1C(=O)N(CC)C2Nn3c(s/c(=C4\C(=O)N(C5CCCC5)c5ccccc54)c3=O)=NC21 (centres undefined),growth,HL-60(TB) leukemia,29.8% (inactive)
Cc1[nH]c(/C=C2\C(=O)Nc3ccc(F)cc32)c(C)c1C(=O)NC[C@H](O)CN1CCOCC1,growth,HL-60(TB) leukemia,4.41% (active)
Cc1cc(CSc2ccccc2C(=O)N2CC=C(c3ccccc3)CC2)on1,growth,HL-60(TB) leukemia,87.7% (inactive)
O=C(NNc1ccccc1)c1ncc[nH]1,growth,HL-60(TB) leukemia,7.71% (active)
Cn1c2ccccc2c2ssc(=S)c21,growth,HL-60(TB) leukemia,43.5% (inactive)
COc1cccc(-c2nc3sccn3c2-c2ccnc(NCCCNS(=O)(=O)c3ccccc3)c2)c1,growth,HL-60(TB) leukemia,-12.4% (active)
O=S(=O)(NCCNc1nccc(-c2c(-c3cccc(F)c3)nc3occn23)n1)c1ccc(Br)cc1,growth,HL-60(TB) leukemia,103% (inactive)
c1ccc2c(-c3cnn4cc(-c5ccc(N6CCNCC6)cc5)cnc34)ccnc2c1,growth,HL-60(TB) leukemia,-55.7% (active)
Cc1cnc(Nc2ccc(OCCN3CCCC3)cc2)nc1Nc1cccc(S(=O)(=O)NC(C)(C)C)c1,growth,HL-60(TB) leukemia,-39.7% (active)
O=C(Nc1ccc(F)cc1F)c1cc(I)ccc1O,growth,HL-60(TB) leukemia,-34.5% (active)
Nc1cc(O)cc2cccnc12,growth,HL-60(TB) leukemia,98.5% (inactive)
C=CCN=C(N)SCCCCCCSC(N)=NCC=C,growth,HL-60(TB) leukemia,75.8% (inactive)
COc1cc2ncnc(Nc3ccc(F)c(Cl)c3)c2cc1NC(=O)/C=C/CN1CCCCC1,growth,HL-60(TB) leukemia,-50.2% (active)
CC(=O)c1cc2c(N)c(C(=O)Nc3cccc4c3OCCO4)sc2nc1C,growth,HL-60(TB) leukemia,86.8% (inactive)
COc1ccc(C(c2cc(OC)c(OC)c(OC)c2)N2CCCCC2)cc1 (centres undefined),growth,HL-60(TB) leukemia,4.36% (active)
CCNC(=O)Oc1ccc(/C(=C(\C)c2ccc(Cl)cc2)c2ccc(OCCN(CC)CC)cc2)cc1,growth,HL-60(TB) leukemia,23.9% (inactive)
COc1ccncc1C#Cc1cncc(C(=O)Nc2ccc(CN3CCN(C)CC3)c(C(F)(F)F)c2)c1,growth,HL-60(TB) leukemia,8.01% (active)
CC(=O)c1ccc(NS(=O)(=O)c2cccc(C(=O)Nc3ccc(Br)cc3)c2)cc1,growth,HL-60(TB) leukemia,47.3% [25 µM] (inactive)
COC(=O)[C@@]12OC[C@]34[C@H]([C@@H](O)[C@@H]1O)[C@@]1(C)[C@H](O)C(=O)C=C(C)[C@@H]1C[C@H]3OC(=O)C(OC(C)=O)[C@@H]24 (some centres undefined),growth,HL-60(TB) leukemia,-59% (active)
C=CCOC(=O)C1=C(C)NC(=O)NC1c1c(Cl)n(C)c2ccccc12 (centres undefined),growth,HL-60(TB) leukemia,109% (inactive)
COc1cc(-c2nc(SCC(=O)Nc3ccc(C(C)=O)cc3)[nH]c(=O)c2C#N)cc(OC)c1OC,growth,HL-60(TB) leukemia,-54.3% (active)
COc1ccc(C(=O)/C=C/c2c(Cl)c3c(c(OC)c2Cl)OCC(=O)N3)cc1,growth,HL-60(TB) leukemia,13.8% (inactive)
O=C(/C=C(/C=C/c1csc2ccccc12)OB(F)F)/C=C/c1csc2ccccc12,growth,HL-60(TB) leukemia,2.68% (active)
COc1cc(-c2c(C#N)c(N)n3c(nc4ccccc43)c2C#N)cc(Br)c1OC,growth,HL-60(TB) leukemia,62.9% (inactive)
NC(=O)SCC(=O)Nc1ccc(S(N)(=O)=O)cc1,growth,HL-60(TB) leukemia,103% (inactive)
COc1ccc(/C=C2/SC(=O)N(CC(=O)N3CCN(c4cc5c(cc4F)c(=O)c(C(=O)O)cn5C4CC4)CC3)C2=O)cc1,growth,HL-60(TB) leukemia,105% (inactive)
C#Cc1cccc(Nc2nc(C)nc3cc(NC(=O)CCl)ccc23)c1,growth,HL-60(TB) leukemia,-58% (active)
CC[C@H](Nc1nc(N)nc(C2CC2)c1C#N)c1nc2cccc(NCc3ccc(C(=O)NO)cc3)c2c(=O)n1-c1ccccc1,growth,HL-60(TB) leukemia,-19.3% (active)
COc1cc(/C=C/C(=O)c2c(C)[n+]([O-])c3ccccc3[n+]2[O-])ccc1O,growth,HL-60(TB) leukemia,102% (inactive)
O=C(NNC(=O)N1c2ccccc2C=Cc2ccccc21)c1ccc2ccccc2c1,growth,HL-60(TB) leukemia,90% (inactive)
O=[N+]([O-])c1cc(Br)c2cccc3c2c1CC3,growth,HL-60(TB) leukemia,94.4% (inactive)
